Calls of active or inactive are those of the source.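 Rule for the calls: active = high combined rank on largest and smallest cell-count-weighted shift across three tests, rank score above 45, floors 50 and 25 (some results past the limit were not filed as active); inactive = the rest.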
Assay: LNCaP granularity increase inducers, single-point recheck – cell-based, side scatter shift, flow cytometry, confirmation (AID 1069);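 note: LNCaP human prostate cancer cells in low-serum medium with charcoal-stripped FBS; percent of cells with raised granularity gated so DMSO controls show 10%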
Details: LNCaP differentiation, 4 d, stronger effect = higher value

| Structure (SMILES) | side scatter shift (at 100 µM) | side scatter shift (side scatter shift, at 10 µM) [%] |
| --- | --- | --- |
| CCOC(=O)c1ccc(NC(=O)Nc2ccc3c4c(cccc24)C(=O)N3CC)cc1 | 34.3% (inactive) | 8.75 |
| COc1ccc2cc3c(N)nn(C(=O)Cc4ccccc4OC)c3nc2c1 | 20% (inactive) | 8.05 |
| CCN1CCN(c2ncc(C(=O)Nc3cc(Cl)c(OC)cc3OC)c3ccccc23)CC1 | 53.7% (inactive) | 19.2 |
| COc1cccc(Oc2cnc(N)nc2-c2ccc(OC)cc2O)c1 | 22.2% (inactive) | 6.3 |
| COc1ccc(-c2ccc(-c3noc(-c4ccccc4)n3)c(OC)n2)cc1 | 56.7% (inactive) | 22.5 |
| CC(C)(C)c1ccc(C(O)CCCN2CCC(C(O)(c3ccccc3)c3ccccc3)CC2)cc1 (configuration not stated) | 16.7% (inactive) | 14.8 |
| O=C1CCCc2c1cc(C(=O)NC1CCSC1=O)c(=O)n2-c1ccccc1 (configuration not stated) | 5.9% (inactive) | 4.8 |
| Cc1oc(-c2cccc(Cl)c2)nc1CN1CCCC(C(=O)NC(C)c2ccc3c(c2)OCCO3)C1 (configuration not stated) | 0% (inactive) | 1.65 |
| CCc1nn(C(C)C(=O)N2CCc3ccccc3C2)c(=O)c2cc3occc3n12 (configuration not stated) | 5.5% (inactive) | 2.8 |
| COc1ccccc1N1CCN(c2nc3ccccc3nc2C(C#N)C(=O)OC(C)C)CC1 (configuration not stated) | 78.2% (active) | 21.1 |
| CCn1c(SCC(=O)Nc2ccccc2F)nc2c(c1=O)SC(C)C2 (configuration not stated) | 8% (inactive) | 0.85 |
| CCN1CCN(c2cc(C)c3cc(NC(=O)c4ccc(Br)o4)ccc3n2)CC1 | 2.8% (active) | 32.8 |
| O=C(NCCc1c[nH]c2ccccc12)C(F)(F)C(F)F | 9% (inactive) | 5.05 |
| Cc1oc(-c2ccccc2F)nc1CN1CCC(C(=O)NC2CCCCCCC2)CC1 | 16.7% (inactive) | 9.45 |
| O=c1cc(N2CCN(c3ccc(F)cc3)CC2)[nH]c(=O)n1C1CCCCC1 | 16.8% (inactive) | 5.4 |
| Cn1c(=O)cc(OCC(=O)NCCCN2CCN(c3ccccc3F)CC2)c2ccccc21 | 66.5% (active) | 4.5 |
| Cc1cc(NC(=O)CSc2nnc(Cn3c(=O)sc4ccccc43)n2-c2ccccc2C)no1 | 26.5% (inactive) | 8.25 |
| CCOC(=O)c1c(-c2ccc(C)o2)csc1NC(=O)CN1CCN(CC)CC1 | 22.2% (inactive) | 8.3 |

| Structure (SMILES) | side scatter shift (at 100 µM) | side scatter shift (side scatter shift, at 10 µM) [%] |
| --- | --- | --- |
| CCOC(=O)N1CCC(NC(=O)c2cc3c(-c4ccc(OC)c(OC)c4)nn(C)c3s2)CC1 | 16.6% (inactive) | 3.9 |
| COc1ccccc1NC(=O)c1nc[nH]c1C(=O)Nc1ccccc1OC | 50.5% (inactive) | 5.65 |
| Cc1ccc(C)c(N2CCN(C(=O)CCNC(=O)Cn3ccc4ccccc4c3=O)CC2)c1 | 25% (inactive) | 10 |
| Cc1ccc(CN2CCSc3ccc(C(=O)N4CCN(c5ncccn5)CC4)cc32)cc1 | 18.6% (inactive) | 7.2 |
| O=C(CCN1C(=O)COc2ccccc21)NCCCN1CCN(c2ccccc2F)CC1 | 21% (inactive) | 4.4 |
| Cc1oc(-c2ccccc2F)nc1CN1CCC(C(=O)NCc2ccco2)CC1 | 23.3% (inactive) | 3 |
| CCOc1ccc2ccccc2c1C(=O)N1CCN(c2ccccc2)CC1 | 21.1% (inactive) | 1.7 |
| Cc1cc(=O)n2nc(N3CCCC(C(=O)NCc4ccco4)C3)sc2n1 (configuration not stated) | 7.4% (inactive) | 4.75 |
| COc1ccc(CCN2CCC(Nc3nc4ccccc4n3Cc3ccc(F)cc3)CC2)cc1 | 0% (active) | 35.3 |
| COC(=O)c1ccccc1NC(=O)CN1CCC(n2nnc3cc(F)ccc32)CC1 | 25.9% (inactive) | 6.9 |
| CCc1ccc(-c2nc(CN3CCC(C(=O)NCc4ccco4)CC3)c(C)o2)cc1 | 20% (inactive) | 16.5 |
| Cc1ccc(C)c2[nH]c(=O)c(CN(CCN3CCCC3)C(=O)Nc3cccc(Cl)c3)cc12 | 20% (inactive) | 49.6 |
| CCCS(=O)(=O)N1CCCC(C(=O)NCCCN2CCN(c3cccc(Cl)c3)CC2)C1 (configuration not stated) | 17% (inactive) | 6.55 |
| CN1C(=O)c2ccc(S(=O)(=O)c3ccc(C(=O)O)cc3)cc2C1=O | 7.2% (inactive) | 5.75 |
| CCOc1ccccc1NC(=O)c1nc[nH]c1C(=O)Nc1ccccc1OCC | 40% (inactive) | 6.05 |
| Cn1c(C(=O)NCCCN2CCN(c3ccccc3F)CC2)cc2c(=O)[nH]c3ccccc3c21 | 33.3% (inactive) | 11.1 |
| O=c1cc(N2CCc3ccccc3C2)[nH]c(=O)n1C1CCCCC1 | 16.8% (inactive) | 5.9 |
| CC(C)N1CCC2(CC1)N=C(c1ccc3c(c1)OCO3)CC(c1cc(Cl)ccc1O)N2 (configuration not stated) | 26.1% (inactive) | 18.8 |
